In PubChem BioAssay (NCI):
Compounds without any hit were thinned out: in the full panel of roughly 83,000, 20% have a hit.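 Cells were grown in 96-well plates and exposed to the test compound at a single concentration for 48 hours; results are reported as percent growth, with values below 10 considered active.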 Activity calls are given as the source filed them.

What was measured:
Experiment in all cases: NCI-60 one-dose screen, 48 h (100 = growth as untreated, 0 = no growth, -100 = all killed)
Conditions in all cases: 10 µM unless noted
NCI-H23 lung = test system: NCI-H23 lung
NCI-H226 lung = test system: NCI-H226 lung
NCI-H322M lung = test system: NCI-H322M lung
HOP-62 NSCLC = test system: HOP-62 NSCLC
NCI-H460 lung = test system: NCI-H460 lung
HOP-92 NSCLC = test system: HOP-92 NSCLC
NCI-H522 lung = test system: NCI-H522 lung
A549/ATCC NSCLC = test system: A549/ATCC NSCLC
786-0 renal = test system: 786-0 renal
COLO 205 colon = test system: COLO 205 colon

Measured: growth

COc1ccc(NC(=O)c2sc3nc(C)c(C(=O)c4ccccc4)cc3c2N)cc1
inactive: NCI-H23 lung 96.1% | NCI-H226 lung 97.2% | NCI-H322M lung 64.7% | HOP-62 NSCLC 97.7% | NCI-H460 lung 61.3% | HOP-92 NSCLC 111% | NCI-H522 lung 80.8% | A549/ATCC NSCLC 52% | 786-0 renal 96.4% | COLO 205 colon 108%

C/C(=N\NC(=O)c1ccc(C(C)(C)C)cc1)c1ccc(O)cc1O
active: NCI-H460 lung 3.99% | COLO 205 colon 7.24%
inactive: NCI-H23 lung 23.7% | NCI-H226 lung 25.6% | NCI-H322M lung 25.5% | HOP-62 NSCLC 20.9% | HOP-92 NSCLC 59.3% | NCI-H522 lung 27.5% | A549/ATCC NSCLC 21.5% | 786-0 renal 15.3%

CCCNNC(=O)c1ccc(CNC(=O)/C=C/c2ccccc2)cc1
active: COLO 205 colon -16.5% [2.5 µM]
inactive: NCI-H23 lung 50.3% [2.5 µM] | NCI-H226 lung 73.4% [2.5 µM] | NCI-H322M lung 34.5% [2.5 µM] | HOP-62 NSCLC 20.3% [2.5 µM] | NCI-H460 lung 40.2% [2.5 µM] | HOP-92 NSCLC 25.6% [2.5 µM] | NCI-H522 lung 38.3% [2.5 µM] | A549/ATCC NSCLC 34.8% [2.5 µM] | 786-0 renal 33.1% [2.5 µM]

O=c1[nH]c(CN2CCN(c3ccccc3)CC2)nc2c(Br)cc(Br)cc12
inactive: NCI-H23 lung 98.4% | NCI-H226 lung 93.4% | NCI-H322M lung 112% | HOP-62 NSCLC 101% | NCI-H460 lung 100% | HOP-92 NSCLC 131% | NCI-H522 lung 103% | A549/ATCC NSCLC 101% | 786-0 renal 103% | COLO 205 colon 104%

COc1ccc(/C(C)=C(\c2ccc(Cl)cc2)c2ccc(OCCCN(C)C)cc2)cc1
inactive: NCI-H23 lung 82.3% | NCI-H226 lung 103% | NCI-H322M lung 82.2% | HOP-62 NSCLC 101% | NCI-H460 lung 40.2% | HOP-92 NSCLC 62.5% | NCI-H522 lung 76.7% | A549/ATCC NSCLC 47.2% | 786-0 renal 75.3% | COLO 205 colon 15%

Cc1ccc(C2=Nc3c(N)nc(N)nc3NC(c3cccc(Nc4ccnc5cc(C(F)(F)F)ccc45)c3)C2)cc1 (stereo not given)
active: COLO 205 colon 7.09%
inactive: NCI-H23 lung 39.4% | NCI-H226 lung 80.7% | NCI-H322M lung 54.8% | HOP-62 NSCLC 34.1% | NCI-H460 lung 11.7% | HOP-92 NSCLC 28.3% | NCI-H522 lung 11.9% | A549/ATCC NSCLC 30.1% | 786-0 renal 20.9%

C=CCn1c(SCC(=O)Nc2ccc(C(=O)/C=C/c3cc(OC)c(OC)c(OC)c3)cc2)nnc1-c1cc(-c2ccc(S(N)(=O)=O)cc2)nc2ccccc12
inactive: NCI-H23 lung 88.9% | NCI-H226 lung 90.7% | NCI-H322M lung 105% | HOP-62 NSCLC 111% | NCI-H460 lung 94.9% | HOP-92 NSCLC 96.9% | NCI-H522 lung 92.7% | A549/ATCC NSCLC 107% | 786-0 renal 101% | COLO 205 colon 109%

CC/C(=C(/c1ccc(Cl)cc1)c1ccc(OCCN(CC)CC)cc1)c1ccc(OC)cc1
inactive: NCI-H23 lung 48.7% | NCI-H226 lung 80.5% | NCI-H322M lung 66.9% | HOP-62 NSCLC 89.2% | NCI-H460 lung 16.6% | HOP-92 NSCLC 51.7% | NCI-H522 lung 66.6% | A549/ATCC NSCLC 48.8% | 786-0 renal 49.5% | COLO 205 colon 22.2%

O=c1oc2ccccc2cc1-c1nn(-c2ccccc2)cc1/C=N/Nc1nc(-c2ccccc2)c(N=Nc2ccccc2)s1
inactive: NCI-H23 lung 88.1% | NCI-H226 lung 99.5% | NCI-H322M lung 105% | HOP-62 NSCLC 71.6% | NCI-H460 lung 73.5% | HOP-92 NSCLC 79.7% | NCI-H522 lung 41.5% | A549/ATCC NSCLC 50.1% | 786-0 renal 90.7% | COLO 205 colon 72.8%

[2H]C([2H])([2H])Oc1ccc(/C=C/C(=O)/C=C(O)/C=C/c2ccc(OC([2H])([2H])[2H])c(OC([2H])([2H])[2H])c2)cc1OC([2H])([2H])[2H]
inactive: NCI-H23 lung 34.3% | NCI-H226 lung 70.6% | NCI-H322M lung 103% | HOP-62 NSCLC 47.7% | NCI-H460 lung 46.7% | HOP-92 NSCLC 72.7% | NCI-H522 lung 14.8% | A549/ATCC NSCLC 32.4% | 786-0 renal 48.9% | COLO 205 colon 30.4%

Nc1ccc(N)c2c1C(=O)c1cccc([N+](=O)[O-])c1C2=O
inactive: NCI-H226 lung 16.6% | HOP-92 NSCLC 63.3% | NCI-H522 lung 25.6% | A549/ATCC NSCLC 20.8% | 786-0 renal 17.4% | COLO 205 colon 66.3%
active: NCI-H23 lung -29.1% | NCI-H322M lung 2.12% | HOP-62 NSCLC 9.73% | NCI-H460 lung -3.34%

COc1ccc(-c2nc3cc(C(=O)NC4CCCCC4)ccc3n2C2CCCCC2)cc1
inactive: NCI-H23 lung 92.5% | NCI-H226 lung 115% | NCI-H322M lung 85.8% | HOP-62 NSCLC 101% | NCI-H460 lung 86.2% | HOP-92 NSCLC 121% | NCI-H522 lung 73.5% | A549/ATCC NSCLC 89.4% | 786-0 renal 88.3% | COLO 205 colon 73.6%

CCOC(=O)c1cnc2sc(-c3ccc(OC)cc3)nc2c1Cl
inactive: NCI-H23 lung 82% | NCI-H226 lung 99.2% | NCI-H322M lung 89.2% | HOP-62 NSCLC 112% | NCI-H460 lung 100% | HOP-92 NSCLC 94.7% | NCI-H522 lung 97.8% | A549/ATCC NSCLC 106% | 786-0 renal 115% | COLO 205 colon 123%

COc1ccc(/C=C/C(=O)c2ccc(-n3cc(CN4CCN(c5cc6c(cc5F)c(=O)c(C(=O)O)cn6C5CC5)CC4)nn3)cc2)cc1
inactive: NCI-H23 lung 78.7% | NCI-H226 lung 67.3% | NCI-H322M lung 72.8% | HOP-62 NSCLC 75.6% | NCI-H460 lung 77.9% | HOP-92 NSCLC 66.6% | NCI-H522 lung 67.6% | A549/ATCC NSCLC 66.1% | 786-0 renal 71.9% | COLO 205 colon 98.2%

O=C1c2cccnc2C(=O)c2c1c(C(=O)OCCCN1CCOCC1)c1ccccn21
active: NCI-H23 lung -32.1% | NCI-H226 lung -6.42% | NCI-H322M lung -51.5% | HOP-62 NSCLC -25.6% | NCI-H460 lung -60% | HOP-92 NSCLC -20.6% | NCI-H522 lung -75.1% | A549/ATCC NSCLC -25% | 786-0 renal -18.4% | COLO 205 colon -75.8%

CCN(CC)CCCNc1cc(OC)cc2cccnc12
inactive: NCI-H23 lung 99.3% | NCI-H226 lung 92.7% | NCI-H322M lung 107% | HOP-62 NSCLC 102% | NCI-H460 lung 105% | HOP-92 NSCLC 124% | NCI-H522 lung 94.7% | A549/ATCC NSCLC 108% | 786-0 renal 102% | COLO 205 colon 83.9%

Cc1ccc(-c2nc(C#N)c(S(=O)(=O)n3nc(C)cc3N)o2)cc1
inactive: NCI-H23 lung 90.7% | NCI-H226 lung 94.1% | NCI-H322M lung 91% | HOP-62 NSCLC 103% | NCI-H460 lung 99.7% | HOP-92 NSCLC 72.8% | A549/ATCC NSCLC 99.4% | 786-0 renal 78%
active: NCI-H522 lung -15.8% | COLO 205 colon -32.3%

Cc1c(CC(=O)Nc2ccccc2)nnn1-c1ccccc1
inactive: NCI-H23 lung 100% | NCI-H226 lung 109% | NCI-H322M lung 105% | HOP-62 NSCLC 108% | NCI-H460 lung 106% | HOP-92 NSCLC 108% | NCI-H522 lung 93.4% | A549/ATCC NSCLC 107% | 786-0 renal 107% | COLO 205 colon 112%

CC1=C(C(=O)c2ccccc2)C(c2ccc3c(c2)OCO3)NC(=S)N1 (stereo not given)
active: NCI-H460 lung 8.05%
inactive: NCI-H23 lung 48% | NCI-H226 lung 66.5% | NCI-H322M lung 67.7% | HOP-62 NSCLC 51.8% | HOP-92 NSCLC 92.3% | NCI-H522 lung 38.3% | A549/ATCC NSCLC 40.3% | 786-0 renal 58.9% | COLO 205 colon 47.6%

O=C1NCCS(=O)(=O)/C1=C\C=C\c1cccc(C(F)(F)F)c1
inactive: NCI-H23 lung 22.3% | NCI-H226 lung 31.6% | NCI-H322M lung 63.4% | HOP-62 NSCLC 35.8% | NCI-H460 lung 50.1% | HOP-92 NSCLC 100% | NCI-H522 lung 16.9% | A549/ATCC NSCLC 39.4% | 786-0 renal 20.1% | COLO 205 colon 25.2%

C/C=C(/C)C(=O)O[C@@H]1CC(C)(C)CC2C34OC(=O)[C@@]21CC[C@@]3(C)[C@]1(C)CCC2C(C)(C)C(=O)CC[C@]2(C)C1C[C@@H]4O (stereo not given in full)
active: HOP-92 NSCLC 2.1%
inactive: NCI-H23 lung 73.5% | NCI-H226 lung 58.6% | NCI-H322M lung 70.2% | HOP-62 NSCLC 74.3% | NCI-H460 lung 42.4% | NCI-H522 lung 72.1% | A549/ATCC NSCLC 63.1% | 786-0 renal 74.7% | COLO 205 colon 56.1%

COc1ccc(-c2ccc(-c3ccc(C(=N)N)nc3)s2)cc1
inactive: NCI-H226 lung 83.4% | HOP-92 NSCLC 77.9%
active: NCI-H23 lung -29.9% | NCI-H322M lung -19.8% | HOP-62 NSCLC -54.9% | NCI-H460 lung -85.1% | NCI-H522 lung -44.9% | A549/ATCC NSCLC -56.7% | 786-0 renal -84.2% | COLO 205 colon -52.2%

CCCCCN(CCCCC)CC(O)c1c(Cl)ccc2ccccc12 (stereo not given)
inactive: NCI-H23 lung 54.1% | NCI-H226 lung 70.4% | NCI-H322M lung 71.2% | HOP-62 NSCLC 80.5% | NCI-H460 lung 66.5% | HOP-92 NSCLC 68.1% | NCI-H522 lung 79% | A549/ATCC NSCLC 67.6% | 786-0 renal 71.7% | COLO 205 colon 72.9%

CCOC(=O)c1cc(C(=O)c2cc(OC)cc(OC)c2)n2ccccc12
inactive: NCI-H23 lung 67.3% | NCI-H226 lung 73.5% | NCI-H322M lung 86.3% | HOP-62 NSCLC 30% | NCI-H460 lung 15% | HOP-92 NSCLC 64.3% | NCI-H522 lung 40.9% | A549/ATCC NSCLC 35.7% | 786-0 renal 36.4% | COLO 205 colon 13.5%

CC1(C)CC[C@]2(CO)CC[C@]3(C)C(=CC[C@@H]4[C@@]5(C)CCNCC(C)(C)[C@@H]5CC[C@]43C)[C@@H]2C1
inactive: NCI-H23 lung 88.4% | NCI-H226 lung 106% | NCI-H322M lung 68.9% | HOP-62 NSCLC 99.3% | NCI-H460 lung 49.5% | HOP-92 NSCLC 64.2% | NCI-H522 lung 70.7% | A549/ATCC NSCLC 85.6% | 786-0 renal 84.6%
active: COLO 205 colon -44.1%

O=C(O)/C=C/c1cn(-c2ccccc2)nc1-c1ccc(F)cc1
inactive: NCI-H23 lung 96.2% | NCI-H226 lung 95.1% | NCI-H322M lung 87% | HOP-62 NSCLC 81.7% | NCI-H460 lung 101% | HOP-92 NSCLC 84.3% | NCI-H522 lung 98.2% | A549/ATCC NSCLC 82.2% | 786-0 renal 96.1% | COLO 205 colon 104%
